Data reported in PubChem BioAssay.
Records with an inconclusive call do not appear.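 The calls were made as follows, unless noted: active = GFP response, as percent of the DMSO control, above the screen-wide mean plus 3 SD, about 139; inconclusive = no response measured because the compound's own fluorescence interfered; inactive = the rest.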

assay: yeast TOR pathway RPL19A-GFP modulators, primary screen, cell-based, S. cerevisiae, multiplex flow cytometry (AID 1862; in the data active = percent of DMSO control GFP below about 86%;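 also: lower values mimic rapamycin by blocking the RPL19A rise seen in DMSO cells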); conditions: S. cerevisiae RPL19A-GFP strain, flow cytometry fluorescence, 3 h; at 10 µM; active compounds read low

Percent of DMSO control GFP, inactive:
COc1cc2c(cc1OC)-c1cc(NC3CCCCCC3)nc(=O)n1CC2 100%
O=C(O)c1ccccc1OCCOc1ccccc1 93.4%
COC(=O)C1=NN(C(=O)c2cccc(Br)c2)C(O)(c2ccc(Cl)cc2)C1 (centres undefined) 100%

assay: modulators of MEP2-GFP levels in yeast, primary screen, S. cerevisiae, multiplex flow cytometry (AID 1867);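 also: median GFP channel fluorescence of barcode-gated MEP2-GFP cells measured by flow cytometry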; conditions: S. cerevisiae MEP2-GFP strain, 3 h, at 10 µM, active compounds read high, 100% means same as DMSO wells

GFP response vs DMSO, inactive:
COc1cc2c(cc1OC)-c1cc(NC3CCCCCC3)nc(=O)n1CC2 100%
O=C(O)c1ccccc1OCCOc1ccccc1 98.8%
COC(=O)C1=NN(C(=O)c2cccc(Br)c2)C(O)(c2ccc(Cl)cc2)C1 (centres undefined) 95.1%

assay: modulators of CIT2-GFP expression in yeast, primary screen, S. cerevisiae, GFP fusion, multiplex flow cytometry (AID 1870;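 active = percent response above a set limit, the screen-wide mean plus 3 SD, cut at about 130% in these data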;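 also: barcoded CIT2-GFP strain pooled with four other GFP strains with rapamycin as positive control; median GFP fluorescence per well over plate mean of DMSO wells so 100% = DMSO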); conditions: 3 h, at 10 µM, active compounds read high

Percent response of DMSO control, inactive:
COc1cc2c(cc1OC)-c1cc(NC3CCCCCC3)nc(=O)n1CC2 109%
O=C(O)c1ccccc1OCCOc1ccccc1 83.1%
COC(=O)C1=NN(C(=O)c2cccc(Br)c2)C(O)(c2ccc(Cl)cc2)C1 (centres undefined) 97.8%
